Rows were chosen to be rich in hits. Some 2.1% of all compounds tested hit in one or more screens of this group.
YB-1 expr inh – YB-1 expression inhibition; U2OS, qRT-PCR YB-1 vs CDIP delta delta Cp, 16 h; active compounds read high; zero = DMSO, each unit about twofold; delta delta Cp (YB-1 minus CDIP) (test concentration not listed); hit rate 0.37% among 30,000; AID 434959;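 active = delta delta Cp rounded down to an integer at or above 3, about 3 SD of DMSO wells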;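 note: higher means less YB-1 transcript or more CDIP transcript relative to DMSO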
U2OS ROS induce – raises reactive oxygen species in U2OS cancer cells; U2OS ROS induction, H2DCF-DA fluorescence; ROS induction (% of piperlongumine), % at 10 µM; hit rate 2% among 46,000; in the data active = ROS induction above about 79%, passing the limit was not always enough
Of the large screens only hits and unclear results are named; the others gave an inactive call.

COc1ccc(CN(C)C[C@@H]2Oc3ccc(NC(=O)Nc4ccc(OC)cc4)cc3CC(=O)N([C@H](C)CO)C[C@@H]2C)cc1	none
C[C@@H]1CN([C@H](C)CO)C(=O)c2cc(NC(=O)Nc3ccc(F)cc3)ccc2O[C@@H]1CN(C)C(=O)Nc1ccc2c(c1)OCO2	none
Cc1ccc2c(c1)-c1onc(C(=O)N(CC(C)C)CC(C)C)c1CO2	none (no result: YB-1 expr inh)
CCCCn1c(SCC(=O)NCc2ccccc2)nc2c(sc3ccccc32)c1=O	none (no result: YB-1 expr inh)
CC(C)NC(=O)Nc1ccc2c(c1)CC(=O)N([C@@H](C)CO)C[C@@H](C)[C@@H](CN(C)C(=O)Nc1ccc3c(c1)OCO3)O2	U2OS ROS induce 111
COC(=O)CCC(=O)c1cc2cc(Br)ccc2o1	none
CC(C)(C)c1ccc(-c2nnc(-c3ccccc3NC(=O)/C=C\C(=O)O)o2)cc1	U2OS ROS induce 80 (no result: YB-1 expr inh)
O=C(CSc1nnnn1-c1ccccc1)Nc1cc(Cl)c(Cl)cc1Cl	none (no result: YB-1 expr inh)
Cc1nnc(NCCc2ccccc2)[nH]c1=O	none (no result: YB-1 expr inh)
C[C@H]1CN([C@@H](C)CO)C(=O)Cc2cc(NS(=O)(=O)c3ccccc3)ccc2O[C@H]1CN(C)Cc1ccc(Oc2ccccc2)cc1	none
N#C/C(=C(\O)c1ccc(C(=O)c2ccccc2)cc1)c1nc2ccccc2s1	U2OS ROS induce inconclusive
O=C(c1ccccc1Cl)N1CCN(c2ccc([N+](=O)[O-])c(NCc3cccnc3)c2)CC1	U2OS ROS induce 78.7 (no result: YB-1 expr inh)
Cc1ccc(S(=O)(=O)Nc2ccc3c(c2)C(=O)N([C@H](C)CO)C[C@H](C)[C@H](CN(C)C(=O)CCCN(C)C)OCCCC[C@@H](C)O3)cc1	none
CC1(C)Cc2nc(-c3ccccc3)nc(SCC(=O)Nc3ccc(Br)cc3)c2CO1	U2OS ROS induce 113 (no result: YB-1 expr inh)
C[C@H]1CN([C@@H](C)CO)C(=O)Cc2cc(NS(=O)(=O)c3cn(C)cn3)ccc2O[C@@H]1CN(C)Cc1ccncc1	U2OS ROS induce 79.4
COc1ccc([Si](C)(C)[C@H]2[C@H](CCO)O[C@@]3(C(=O)N(Cc4ccccc4)c4ccc(N5CCOC5=O)cc43)[C@@H]2C)cc1	none
CNS(=O)(=O)c1ccc2oc3ccc(S(=O)(=O)NC)cc3c2c1	none (no result: YB-1 expr inh)
Cc1cccc(OCC(=O)Nc2ccccc2)c1	none (no result: YB-1 expr inh)
C[C@H](CO)N1C[C@H](C)[C@@H](CN(C)Cc2ccc(Oc3ccccc3)cc2)Oc2ccc(NC(=O)Cc3ccccc3)cc2C1=O	U2OS ROS induce 138
C[C@H]1CN([C@@H](C)CO)C(=O)Cc2cc(N(C)C)ccc2O[C@@H]1CN(C)Cc1ccc(Oc2ccccc2)cc1	U2OS ROS induce 135.0
COC(=O)c1sccc1N1C(=O)Nc2ccccc2N1O	none (no result: YB-1 expr inh)
Cc1cc(C)c(C#N)c(SCCS(=O)(=O)c2nc3ccccc3s2)n1	U2OS ROS induce 141 (no result: YB-1 expr inh)
COc1ccc(OC)c(NC(=O)CSc2nc(-c3ccccc3)nc3c2COC(C)(C)C3)c1	U2OS ROS induce 77 (no result: YB-1 expr inh)
O=C(NCc1ccccn1)c1cc2nc(-c3ccccc3)cc(-c3ccccc3)n2n1	U2OS ROS induce 141 (no result: YB-1 expr inh)
CCc1ccc(CNC(=O)C2CCN(c3nc4ccccc4o3)CC2)cc1	none (no result: YB-1 expr inh)
C[C@H]1CN([C@@H](C)CO)C(=O)c2cccc(NC(=O)Nc3cccc4ccccc34)c2O[C@@H]1CN(C)S(=O)(=O)c1ccc(F)cc1	U2OS ROS induce 150.8
NS(=O)(=O)c1ccc(CCNC(=O)c2cc3c(s2)-c2ccccc2OC3)cc1	none (no result: YB-1 expr inh)
C[C@H](CO)N1C[C@H](C)[C@H](CN(C)C(=O)Nc2ccc3c(c2)OCO3)Oc2ccc(NS(=O)(=O)c3ccccc3)cc2CC1=O	none
CSc1nnc2nc(C)cc(C)n12	none (no result: YB-1 expr inh)
Cc1cc(Cl)ccc1OC(C)C(=O)N1CCN(c2ccccc2F)CC1 (stereo not given)	none (no result: YB-1 expr inh)
C=CCN(C(=O)CSc1nc2c(sc3ccccc32)c(=O)n1Cc1cccnc1)c1ccccc1	U2OS ROS induce 154.1 (no result: YB-1 expr inh)
CCC(=O)c1cc2ccccc2oc1=O	none (no result: YB-1 expr inh)
Cc1ccc2c(c1)c1nc3ccccc3nc1n2CC(=O)OCc1ccccc1	none (no result: YB-1 expr inh)
Cc1noc(C)c1S(=O)(=O)Nc1ccc2c(c1)C(=O)N([C@H](C)CO)C[C@H](C)[C@@H](CN(C)S(=O)(=O)c1ccc(F)cc1)OCCCC[C@@H](C)O2	U2OS ROS induce 126
O=C(CSc1ncccc1C(=O)N1CCC(Cc2ccccc2)CC1)c1ccccc1	none (no result: YB-1 expr inh)
COc1ccc(-c2cc(=O)c3c(O)cc(O)cc3o2)cc1	none
